This note sets out measurements from PubChem BioAssay (NCATS).

Values joined by “and” are separate entries in the source; they are usually repeats but may differ in a detail not shown here. Identical values can stand only once. A number with no mark means an inactive call. Results filed as inconclusive are left out. Active and inactive are the calls of the source. Unless noted, calls come from the whole dose curve.

In test [1] the target is Bile acid receptor (Homo sapiens) (UniProt Q96RI1). Description: qHTS assay for small molecule agonists of farnesoid X receptor signaling (AID 588527).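 Note: 0% = vehicle basal and 100% = reference agonist.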 Conditions: HEK293T FXR-UAS-bla, beta-lactamase ratio, 16 h; stronger effect = higher value. The gist of the method: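 Read-out: beta-lactamase reporter fluorescence with CCF4 substrate in GeneBLAzer FXR-UAS-bla HEK293T cells, after 16 h compound exposure at 37 C. Response scaled between DMSO basal (0%) and chenodeoxycholic acid at 100 uM (100%).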
Chain of Bile acid receptor (Homo sapiens) (Q96RI1 whole entry, looked up): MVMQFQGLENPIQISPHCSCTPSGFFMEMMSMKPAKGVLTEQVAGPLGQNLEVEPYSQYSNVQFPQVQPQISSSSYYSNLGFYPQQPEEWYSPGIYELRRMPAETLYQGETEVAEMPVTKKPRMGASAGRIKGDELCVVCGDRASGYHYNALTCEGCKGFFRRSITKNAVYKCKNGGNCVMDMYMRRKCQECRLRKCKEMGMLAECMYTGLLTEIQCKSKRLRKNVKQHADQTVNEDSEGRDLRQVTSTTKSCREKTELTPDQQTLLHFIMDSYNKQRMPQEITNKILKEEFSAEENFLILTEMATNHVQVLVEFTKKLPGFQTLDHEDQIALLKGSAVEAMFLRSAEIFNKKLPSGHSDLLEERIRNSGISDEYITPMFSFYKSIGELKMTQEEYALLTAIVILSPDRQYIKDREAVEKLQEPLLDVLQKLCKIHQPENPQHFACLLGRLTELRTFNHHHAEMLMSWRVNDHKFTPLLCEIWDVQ
(Quantitative high-throughput screening tests each substance at several concentrations.)

In test [2] the target is Mitogen-activated protein kinase 10 (Mus musculus) (UniProt Q61831). Description: JNK3 AlphaScreen Assay (AID 530; active = well fitted curve in either direction with a large enough effect, not every such curve was filed as active;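 note: kinase came from lysate of stimulated human HepG2 cells; signal reports phosphorylation of biotinylated GST-cJun 1-79 at Ser73 with 10 µM ATP; % is set by controls: 0 for no effect and ±100 for the full control effect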). Conditions: JNK3 lysate, c-Jun phosphorylation; series mostly up to 57.1 µM. The procedure, abridged: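 Kinase buffer: 20 mM Tris-HCl pH 7.6, 10 mM MgCl2, 1 mM DTT, 0.1 mM Na3VO4, 0.01% Tween-20; ATP 10 uM. Substrate biotin-GST-cJun(1-79), enzyme from activated HepG2 lysates. Detection by Ser73 phospho-antibody AlphaScreen.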
(In general: Alpha assays give light when donor and acceptor beads are brought close together.)

Test [3] in a line: Cell Viability - LYMP2-001 (AID 921; active = well fitted curve in the direction sought with a large enough effect; an effect the other way counts as inactive or inconclusive;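 note: 0% = DMSO only and full inhibition = tetraoctylammonium bromide control wells; nearly all actives have a fitted effect of over 70% in size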). As to conditions: LYMP2-001 lymphoblastoid cell viability; series mostly up to 92.2 µM. The gist of the method:
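Cellular ATP loss read by luciferase luminescence after 24 h compound exposure at 37 C in complete medium. LYMP2-001 lymphoblastoid cells, 2500/well; qHTS concentration-response data fitted with Hill equation for AC50.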

The nature of test [4]: MultiTox-Fluor Cytotoxicity Assay - LYMP1-002 - Dead Cells (AID 960; active = well fitted curve in the direction sought with a large enough effect; an effect the other way counts as inactive or inconclusive;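 note: 0% = DMSO and 100% = tetraoctylammonium bromide; nearly all actives have a fitted effect of over 60% in size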). As to conditions: LYMP1-002 lymphoblastoid cells, dead-cell protease fluorescence; series mostly up to 46.1 µM. The procedure, abridged:
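Readout: fluorescence at 485/520 from cell-impermeant bis-AAF-R110 cleaved by proteases leaking from damaged cells. LYMP1-002 lymphoblastoid line, 16 hr compound treatment at 37 C, concentration-response in qHTS format; Hill-equation AC50 values.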

A short description of test [5]: Cell Viability - LYMP2-024 (AID 988; active = well fitted curve in the direction sought with a large enough effect; an effect the other way counts as inactive or inconclusive;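 note: cells exposed to compound for 24 hr at 37 °C; plate controls were DMSO only for no effect and 92 µM tetraoctylammonium bromide for full effect; nearly all actives have a fitted effect of over 60% in size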). As to conditions: LYMP2-024 lymphoblastoid cell viability; series mostly up to 92.2 µM. The gist of the method:
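ATP-based luminescence (CellTiter-Glo, 30 min RT) after 24 h compound exposure at 37 C of 2500 lymphoblastoid cells/well; decrease in ATP taken as cytotoxicity. qHTS concentration-response fitted to standard Hill equation for AC50.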

Test [6] concerns the target Glucocorticoid receptor (Homo sapiens) (UniProt P04150). Description: qHTS assay for small molecule agonists of glucocorticoid receptor signaling (AID 588532; active = well fitted curve in the direction sought with a large enough effect in the signal ratio, with a control signal flat; the % refers to the signal ratio;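 note: 100% = dexamethasone at 0.1 µM and 0% = DMSO only wells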). As to conditions: HeLa MMTV-bla, beta-lactamase ratio, agonist, 18 h; stronger effect = higher value; percent of dexamethasone control, DMSO zero. The procedure, abridged: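 Agonist-mode qHTS: GRE-driven beta-lactamase in HeLa cells exposed 18 h to titrated compounds (up to 92 uM), then CCF4 ratio read after 2 h at RT; Hill-fitted EC50, efficacy relative to 0.1 uM dexamethasone.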

Test [7] has the same target. Description: qHTS assay for small molecule antagonists of glucocorticoid receptor signaling (AID 588533; active = well fitted inhibition curve with a large enough effect in the signal ratio, with a control signal flat, not every such curve was filed as active; the % refers to the signal ratio;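 note: cells stimulated with 2 nM dexamethasone as agonist; % is set by controls: 0 for no effect and ±100 for the full control effect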). Conditions: HeLa MMTV-bla, GRE beta-lactamase ratio, antagonist mode, 18 h; series mostly up to 76.8 µM. The gist of the method:
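Antagonist-mode qHTS: compound titrations added to GRE-bla HeLa cells, then dexamethasone 2 nM final; 18 h, 37 C. CCF4 FRET fluorescence normalized to dexamethasone and DMSO; IC50 from Hill fit.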

For test [8], the target named is Vitamin D3 receptor (Homo sapiens) (UniProt P11473). Description: qHTS assay for small molecule antagonists of vitamin D receptor signaling (AID 588541).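 Note: receptor activated by calcitriol during compound treatment; % is set by controls: 0 for no effect and ±100 for the full control effect.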 As to conditions: HEK293T VDR-UAS-bla, beta-lactamase ratio, antagonist mode; series mostly up to 76.7 µM. The procedure, abridged:
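Antagonist-mode beta-lactamase reporter assay: HEK293T VDR-UAS-bla cells were exposed to titrated compound alongside 1-alpha,25-dihydroxyvitamin D3 at 3 nM final for 16 h. Values were normalized to the 50 nM agonist control and DMSO basal, with IC50 and efficacy from Hill equation fits.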

Test [9] has the same target. Description: qHTS assay for small molecule agonists of vitamin D receptor signaling (AID 588543).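 Note: 0% = DMSO basal and 100% = reference agonist control.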 As to conditions: HEK293T VDR-UAS-bla, beta-lactamase ratio, 16 h; series mostly up to 76.8 µM. The gist of the method:
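Agonist-mode beta-lactamase reporter: HEK293T VDR-UAS-bla cells in charcoal-stripped 2% FBS, compound series 16 h 37 C, CCF4 2 h RT. EC50 from Hill fit, scaled against DMSO and 50 nM calcitriol control.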

In test [10] the target is Thyroid hormone receptor beta (Homo sapiens) (UniProt P10828). Description: qHTS assay for small molecule agonists of thyroid hormone receptor beta signaling (AID 588545).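 Note: 0% = DMSO only and 100% = 10 nM T3.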 As to conditions: TR-UAS-bla GripTite HEK 293, beta-lactamase ratio, agonist mode, 18 h, percent of T3 response, DMSO as zero; series mostly up to 76.7 µM. The gist of the method:
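Efficacy and EC50 values derive from Hill fits of qHTS titration data, normalized to 10 nM T3 and DMSO-only wells. HEK 293 reporter cells were stimulated for 18 hrs at 37 C, with beta-lactamase activity measured by CCF4 fluorescence.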

Test [11] shares this target. Description: qHTS assay for small molecule antagonists of thyroid hormone receptor beta signaling (AID 588547; active = well fitted inhibition curve with a large enough effect in the signal ratio, with a control signal flat, not every such curve was filed as active; the % refers to the signal ratio;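 note: cells stimulated with 0.4 nM T3 agonist during compound exposure; % is set by controls: 0 for no effect and ±100 for the full control effect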). As to conditions: TR-UAS-bla HEK293, beta-lactamase ratio, antagonist mode, 18 h. The procedure, abridged: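 Inhibition of T3-driven (0.4nM final) beta-lactamase reporter activity was measured over 0.59 nM to 92 uM compound after 18 h at 37 C. The cells were GripTite HEK293 TR-UAS-bla in charcoal/dextran-stripped serum, with CCF4 ratio read-out and IC50 from Hill fits.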

The nature of test [12]: qHTS assay for small molecule agonists of the antioxidant response element (ARE) signaling pathway (AID 651741; active = well fitted activation curve with a large enough effect in the signal ratio; the % refers to the signal ratio; note: potency is the fitted concentration of half-maximal effect; for activation: % of control where 0% means no effect). Conditions: HepG2 ARE-bla reporter, beta-lactamase FRET ratio, 16 h; series mostly up to 96 µM. The procedure, abridged: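 Agonist activity is measured as ARE-driven beta-lactamase expression in a stable HepG2 reporter line, using 16 h compound treatment at 37 C and a FRET substrate fluorescence readout after 2 h.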

Test [13] in a line: qHTS assay for small molecule antagonists of the retinoid-related orphan receptor gamma (ROR-gamma) signaling pathway - cell viability counter screen (AID 720652; active = well fitted curve in the direction sought with a large enough effect in the repeat runs; an effect the other way counts as inactive or inconclusive). As to conditions: RORgamma reporter cell line viability counter screen; series mostly up to 92.2 µM. The gist of the method:
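CHO RORE-LUC/TET-ROR line, 1,000 cells/well, 37 C 5% CO2 5 hr; cpd or DMSO + doxycycline induction, 16 hr. CellTiter-Glo, 30 min RT, luminescence = ATP content.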

The nature of test [14]: Cell Viability - Jurkat (AID 426;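 active = dose-dependent loss of cell ATP signal giving a full or clear fitted curve, ranked by lower potency value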;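 note: potency is the fitted concentration of half-maximal effect; cells exposed to compound for 40 hours at 37 °C before ATP read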). As to conditions: qHTS. The procedure, abridged:
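Luminescent ATP read-out (CellTiter-Glo, 20 min at room temperature) after 40 hr compound exposure at 37 °C of Jurkat E6-1 cells, 5000/well. Decreased ATP taken as cytotoxicity; AC50 from standard Hill equation.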

The nature of test [15]: Cell Viability - H-4-II-E (AID 543; active = well fitted curve in the direction sought with a large enough effect; an effect the other way counts as inactive or inconclusive;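 note: cells exposed to compound for 40 hours; % is set by controls: 0 for no effect and ±100 for the full control effect; nearly all actives have a fitted effect of over 35% in size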). Conditions: H-4-II-E rat hepatoma viability; series mostly up to 92.2 µM. The procedure, abridged: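 qHTS, rat hepatoma H-4-II-E, 1500 cells/well; 40 hr compound exposure, 37 °C; CellTiter-Glo ATP luminescence after 20 min RT; AC50 by standard Hill fit.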
Test [16] concerns the target Cytochrome P450 3A4 (Homo sapiens) (UniProt P08684). Description: qHTS Assay for Inhibitors and Substrates of Cytochrome P450 3A4 (AID 884; active = well fitted curve in the direction sought with a large enough effect; an effect the other way counts as inactive or inconclusive; note: % is set by controls: 0 for no effect and ±100 for the full control effect; nearly all actives have a fitted effect of over 50% in size). Conditions: recombinant CYP3A4, Luciferin-PPXE luminescence; series mostly up to 57.1 µM. The gist of the method:
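Luminescent readout of luciferin produced by CYP3A4 (20 nM) dealkylation of Luciferin-PPXE, 25 uM (its KM). NADPH-driven reaction ran 60 min at RT after 10 min compound preincubation; data scaled to 57 uM ketoconazole as 100% inhibition.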

The target in test [17] is Estrogen receptor (Homo sapiens) (UniProt P03372). Description: qHTS assay for small molecule antagonists of estrogen receptor alpha signaling (AID 588513; active = well fitted curve in the direction sought with a large enough effect in the signal ratio, with a control signal flat, not every such curve was filed as active; the % refers to the signal ratio; note: % is set by controls: 0 for no effect and ±100 for the full control effect). Conditions: ER-alpha-UAS-bla HEK293, beta-lactamase ratio, antagonist mode; series mostly up to 76.9 µM. The procedure, abridged:
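Antagonist mode: inhibition of 0.5 nM 17-beta-estradiol-driven beta-lactamase reporter in HEK 293 ER-alpha-UAS-bla cells, 18 h at 37C, CCF4 readout after 2 h at RT. Normalised to estradiol and DMSO; titration fitted to Hill.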

Test [18] has as its target Tumor necrosis factor (Homo sapiens) (UniProt P01375). Description: qHTS assay to identify small molecules that stimulate Tumor Necrosis Factor-alpha (TNF-alpha) secretion (AID 651757; active = well fitted curve in the direction sought with a large enough effect in the signal ratio; the % refers to the signal ratio; note: 0% is about no effect). Conditions: Human cells, HTRF 665/615 ratio; series mostly up to 92.2 µM. The gist of the method:
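THP-1 cells, 3000/well; compound 17 hrs, 37 C; add cryptate/XL665 anti-TNF-alpha antibody pair; 3 hr RT; TR-FRET (HTRF) read of secreted TNF-alpha. Quantitative HTS format.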

Test [19] in a line: qHTS assay for small molecule activators of the human pregnane X receptor (PXR) signaling pathway (AID 720659; call rule not given here; note: 0% is about no effect). As to conditions: DPX-2 HepG2 CYP3A4-luciferase, 24 h; series mostly up to 92.3 µM.
Test [20] addresses Nuclear receptor subfamily 1 group I member 2 (Rattus norvegicus) (UniProt Q9R1A7). Description: qHTS assay for small molecule activators of the rat pregnane X receptor (rPXR) signaling pathway (AID 651751; call rule not given here; note: 0% is about no effect). As to conditions: rPXR reporter cells, luciferase (One-Glo), 24 h.

Chain of Tumor necrosis factor (Homo sapiens) (P01375 whole entry, looked up): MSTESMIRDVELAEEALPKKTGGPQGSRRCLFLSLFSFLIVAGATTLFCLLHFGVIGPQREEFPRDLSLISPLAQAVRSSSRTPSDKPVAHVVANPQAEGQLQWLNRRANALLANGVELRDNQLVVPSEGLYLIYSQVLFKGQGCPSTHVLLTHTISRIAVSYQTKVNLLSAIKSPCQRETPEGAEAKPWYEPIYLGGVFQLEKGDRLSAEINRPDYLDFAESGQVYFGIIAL
Chain of Glucocorticoid receptor (Homo sapiens) (P04150 whole entry, looked up): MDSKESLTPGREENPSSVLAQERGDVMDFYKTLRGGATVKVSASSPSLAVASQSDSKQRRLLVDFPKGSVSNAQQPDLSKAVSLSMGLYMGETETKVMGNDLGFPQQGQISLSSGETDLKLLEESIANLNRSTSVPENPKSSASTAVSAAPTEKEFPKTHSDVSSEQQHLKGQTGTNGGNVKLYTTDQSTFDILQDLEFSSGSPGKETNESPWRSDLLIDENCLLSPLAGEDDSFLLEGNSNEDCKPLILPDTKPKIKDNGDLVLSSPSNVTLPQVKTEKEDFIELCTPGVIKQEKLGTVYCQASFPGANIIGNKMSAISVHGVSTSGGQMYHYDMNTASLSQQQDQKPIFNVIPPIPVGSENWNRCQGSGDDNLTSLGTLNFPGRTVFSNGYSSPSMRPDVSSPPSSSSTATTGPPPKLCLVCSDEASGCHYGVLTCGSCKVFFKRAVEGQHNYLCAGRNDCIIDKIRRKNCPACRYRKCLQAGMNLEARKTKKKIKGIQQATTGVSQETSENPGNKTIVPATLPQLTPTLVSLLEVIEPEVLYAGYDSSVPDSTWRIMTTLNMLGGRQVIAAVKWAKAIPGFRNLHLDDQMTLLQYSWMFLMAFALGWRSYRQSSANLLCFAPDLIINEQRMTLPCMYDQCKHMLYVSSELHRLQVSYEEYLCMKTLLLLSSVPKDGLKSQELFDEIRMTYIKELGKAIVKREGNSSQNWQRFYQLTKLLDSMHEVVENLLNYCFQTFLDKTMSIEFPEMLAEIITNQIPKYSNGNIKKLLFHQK
Chain of Nuclear receptor subfamily 1 group I member 2 (Rattus norvegicus) (Q9R1A7 whole entry, looked up): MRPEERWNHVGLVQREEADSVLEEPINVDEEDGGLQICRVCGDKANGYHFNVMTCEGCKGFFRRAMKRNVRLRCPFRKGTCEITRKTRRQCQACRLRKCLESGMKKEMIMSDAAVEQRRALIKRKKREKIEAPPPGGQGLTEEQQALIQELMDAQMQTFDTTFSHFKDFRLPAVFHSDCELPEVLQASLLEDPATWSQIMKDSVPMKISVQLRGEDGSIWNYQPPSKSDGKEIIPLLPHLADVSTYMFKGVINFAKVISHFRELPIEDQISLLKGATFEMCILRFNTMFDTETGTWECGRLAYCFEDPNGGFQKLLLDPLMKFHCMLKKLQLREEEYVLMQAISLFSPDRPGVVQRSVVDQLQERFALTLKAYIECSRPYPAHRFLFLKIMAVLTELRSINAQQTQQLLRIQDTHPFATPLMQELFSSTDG
Chain of Cytochrome P450 3A4 (Homo sapiens) (P08684 whole entry, looked up): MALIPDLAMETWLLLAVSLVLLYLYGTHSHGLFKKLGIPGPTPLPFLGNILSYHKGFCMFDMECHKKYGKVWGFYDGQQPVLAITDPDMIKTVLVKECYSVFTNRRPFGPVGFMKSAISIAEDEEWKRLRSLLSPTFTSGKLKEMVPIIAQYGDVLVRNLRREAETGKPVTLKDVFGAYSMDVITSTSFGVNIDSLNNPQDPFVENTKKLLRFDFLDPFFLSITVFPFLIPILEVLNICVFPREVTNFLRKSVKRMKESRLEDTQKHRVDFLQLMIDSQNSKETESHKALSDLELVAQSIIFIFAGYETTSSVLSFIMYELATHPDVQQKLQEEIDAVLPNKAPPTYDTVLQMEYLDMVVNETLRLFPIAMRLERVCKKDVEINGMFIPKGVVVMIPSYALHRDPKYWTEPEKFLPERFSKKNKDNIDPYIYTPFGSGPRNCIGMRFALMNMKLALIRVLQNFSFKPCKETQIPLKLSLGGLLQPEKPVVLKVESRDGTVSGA
Chain of Thyroid hormone receptor beta (Homo sapiens) (P10828 whole entry, looked up): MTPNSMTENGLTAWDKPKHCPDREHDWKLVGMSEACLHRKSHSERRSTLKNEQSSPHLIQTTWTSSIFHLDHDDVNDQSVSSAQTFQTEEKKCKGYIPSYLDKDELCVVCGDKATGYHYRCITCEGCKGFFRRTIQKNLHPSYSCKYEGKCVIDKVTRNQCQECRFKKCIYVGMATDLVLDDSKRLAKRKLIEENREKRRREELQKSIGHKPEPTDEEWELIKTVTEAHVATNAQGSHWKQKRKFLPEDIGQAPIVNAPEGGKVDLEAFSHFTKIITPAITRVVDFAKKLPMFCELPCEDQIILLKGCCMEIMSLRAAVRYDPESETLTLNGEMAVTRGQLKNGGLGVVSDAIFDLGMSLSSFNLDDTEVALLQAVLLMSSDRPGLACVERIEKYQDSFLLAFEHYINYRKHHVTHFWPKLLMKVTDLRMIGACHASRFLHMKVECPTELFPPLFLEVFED
Chain of Vitamin D3 receptor (Homo sapiens) (P11473 whole entry, looked up): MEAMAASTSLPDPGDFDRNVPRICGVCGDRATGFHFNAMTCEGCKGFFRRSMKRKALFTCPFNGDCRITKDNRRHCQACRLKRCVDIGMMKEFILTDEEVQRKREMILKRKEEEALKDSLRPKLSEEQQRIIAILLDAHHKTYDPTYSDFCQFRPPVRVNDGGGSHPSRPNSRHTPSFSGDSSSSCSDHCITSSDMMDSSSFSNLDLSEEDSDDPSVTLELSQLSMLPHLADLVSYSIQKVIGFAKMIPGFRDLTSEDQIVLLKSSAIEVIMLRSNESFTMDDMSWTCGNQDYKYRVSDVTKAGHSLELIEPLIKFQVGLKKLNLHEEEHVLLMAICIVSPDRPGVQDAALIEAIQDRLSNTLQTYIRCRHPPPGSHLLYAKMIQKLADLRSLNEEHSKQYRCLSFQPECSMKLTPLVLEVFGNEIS
Chain of Estrogen receptor (Homo sapiens) (P03372 whole entry, looked up): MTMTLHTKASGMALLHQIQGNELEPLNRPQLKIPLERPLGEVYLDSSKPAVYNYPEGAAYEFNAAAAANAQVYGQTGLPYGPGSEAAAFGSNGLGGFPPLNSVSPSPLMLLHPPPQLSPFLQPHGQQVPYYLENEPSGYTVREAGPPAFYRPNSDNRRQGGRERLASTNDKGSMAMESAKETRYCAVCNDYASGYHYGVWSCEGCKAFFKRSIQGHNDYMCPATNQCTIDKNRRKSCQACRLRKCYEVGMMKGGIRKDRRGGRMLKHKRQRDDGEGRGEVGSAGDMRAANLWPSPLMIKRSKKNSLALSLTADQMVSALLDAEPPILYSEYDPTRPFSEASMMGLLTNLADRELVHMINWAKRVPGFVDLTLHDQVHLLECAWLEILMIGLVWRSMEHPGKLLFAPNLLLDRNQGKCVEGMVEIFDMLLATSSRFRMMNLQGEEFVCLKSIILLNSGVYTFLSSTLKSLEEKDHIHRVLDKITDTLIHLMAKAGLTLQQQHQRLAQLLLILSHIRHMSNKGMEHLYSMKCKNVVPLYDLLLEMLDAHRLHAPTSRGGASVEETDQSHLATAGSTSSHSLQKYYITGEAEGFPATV

As to `CC1=C2[C@H](/C=C(\C)C(=O)O)CC[C@@H](C)[C@H]2CC1`, the activation in [1] is -3.32%.

For `COC1=CC(=O)O[C@@H](/C=C/c2ccc3c(c2)OCO3)C1`, the call in [2], in test [8], in [9] and in [10] was inactive. The Potency result in test [3], in test [4], in test [5], in test [7] and in test [13] was “inactive” in each case. Moreover, in test [6], the activation is -3.44%. For the same molecule, in [11], the activity change % (negative = inhibition) is 4.69%. Moreover, in test [12], the Potency was 6.68 µM (active).

Consider `O=C=NC1CCCCC1`, for which, in [14], the Potency was over 92 µM. The result in test [2], in test [8], in test [9], in [10], in [18] and in test [19] was inactive. Besides, the Potency entry in test [15], in test [16], in test [3], in test [4], in test [5] and in [17] was “inactive” in each case. Besides, the Potency entry in test [7], in [12] and in test [13] was “inactive” in each case. The activation in test [1] was -4.4% and -2.88%; in [6] it was 10.3%. Moreover, the activity change % (negative = inhibition) in test [11] is -8.25% and 2.05%.

Regarding `C=CC(C)(CCC=C(C)C)OC(C)=O` (stereo not drawn), the activation in test [1] is -2.23%.

In the case of `C=CC1CC=CCC1` (stereo not drawn), in [14], the Potency was over 92 µM. Also, the result in test [2], in [8], in test [9], in test [10], in test [18] and in test [19] was inactive. The Potency result in [15], in [16], in test [3], in test [4], in test [17] and in [7] was “inactive” in each case. Also, in [12], the Potency result is “inactive”. The activation in test [1] is 1.2% and -0.94%; in test [6], -1.79% and -4.91%. Further, the activity change % (negative = inhibition) in test [11] is 13.7% and -3.35%. Also, the max response in test [20] was -0.819% and 2.71%.

On to `C=CCc1ccc(OC)c(OC)c1`, for which, in test [1], the activation was 0.141%.

On to `CCCCCCCCCCCCCC(=O)O`, for which the activation in test [1] was 0.574%.

For `C=CC(N)=O`, in test [14], the Potency was over 92 µM. Further, the molecule was called inactive in test [2], in test [8], in [9], in [18] and in [19]. For the same molecule, the Potency result in [15], in test [3], in [4], in [5], in test [17] and in test [7] was “inactive” in each case. Moreover, the Potency entry in [12] and in [13] was “inactive” throughout. Also, the activation in [6] is -1.03% and 0.342%. In addition, in [20], the max response is 2.43% and 2.67% and -1.89%.

`Nc1ccccc1Cl`: the Potency in [14] was over 92 µM. Also, the molecule was classed as inactive in test [2], in test [8], in [9], in [10], in test [18] and in test [19]. For the same molecule, the Potency entry in [15], in test [16], in test [3], in [4], in [5] and in test [17] was “inactive” throughout. Also, the Potency result in test [7] and in [12] was “inactive” throughout. For the same molecule, the figures for the activation in [1] and in test [6] were -1.66% and -0.0832%, respectively. In addition, in test [11], the activity change % (negative = inhibition) was -4.52%. In addition, in test [20], the max response is 9.37%.
